Data as given in the supplement of paper PMC10849652.
The full data set covers some 7,900 targets. This sample favours those with a hit. About 0.6% of all pairs of compound and target were hits. Unmarked numbers belong to inactive results.

Legend:
Assay in all cases: log2 fold change, soluble protein after heating vs DMSO (PISA); higher = thermal stabilisation; K562 cells, 10 uM, 30 min; active = over 0.2 and 3.5 SD of the protein, either way, in both replicates (recomputed)
IRAK-1-4 Inhibitor I = compound: C1COCCN1CCN2C3=CC=CC=C3N=C2NC(=O)C4=CC(=CC=C4)[N+](=O)[O-] [IRAK-1-4 Inhibitor I]
Summary of the method: (§1)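 Aliquots of K562 cells (2×10^6 cells/mL) treated with 10 μM compound for 30 min were heated for 3 min over 48°C-58°C. After pooling and extraction in PBS with 0.5% NP-40 at 4°C, soluble protein from a 21,000xg, 90 min spin was quantified by TMTpro 16plex LC-MS/MS with channel sums equalised. Thermal stability is expressed against control samples, from duplicates, as a log2 fold change.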

ibrutinib = compound: C=CC(=O)N1CCC[C@@H](n2nc(-c3ccc(Oc4ccccc4)cc3)c3c(N)ncnc32)C1 [ibrutinib]
Summary of the method: as §1

[1] = compound: CC(=O)c1cnc2ccc(-c3cc(Cl)c(O)c(Cl)c3)nc2c1N[C@H]1CC[C@H](CN(C)C)CC1
Summary of the method: as §1

ralimetinib = compound: CC(C)(C)Cn1c(N)nc2ccc(-c3[nH]c(C(C)(C)C)nc3-c3ccc(F)cc3)nc21 [ralimetinib]
Summary of the method: as §1

[2] = compound: CC(C)(O)CC(=O)NCCn1ccc2ncnc(Nc3ccc(Oc4cccc(C(F)(F)F)c4)c(Cl)c3)c21
Summary of the method: as §1

[3] = compound: CC(C)C1=C2N=C(C=C(N2N=C1)NCC3=CC=CC=C3)NCCCCCCN
Summary of the method: as §1

[4] = compound: CC(C)C[C@@H](C=O)NC(=O)[C@H](CC(C)C)NC(=O)[C@H](CC(C)C)NC(=O)OCc1ccccc1
Summary of the method: as §1

pinometostat = compound: CC(C)N(C[C@H]1O[C@@H](n2cnc3c(N)ncnc32)[C@H](O)[C@@H]1O)[C@H]1C[C@@H](CCc2nc3cc(C(C)(C)C)ccc3[nH]2)C1 [pinometostat]
Summary of the method: as §1

[5] = compound: CC1=C(C(CC(=O)N1)C2=CC=C(C=C2)C(F)(F)F)C(=O)NC3=C(C=C4C(=C3)C=NN4)F
Summary of the method: as §1

[6] = compound: CC1=C(C2=C(C=C1)C(=O)C3=CC=CC=C3N2CCCN)C
Summary of the method: as §1

[7] = compound: CC1=C(C=C(C=C1)NC(=O)C2=CC(=CC=C2)C(C)(C)C#N)NC3=CC4=C(C=C3)N=CN(C4=O)C
Summary of the method: as §1

[8] = compound: CC1=C(C=C(C=C1)NC(=O)C2=CC(=CC=C2)N(C)C)NC(=O)C3=CC=C(C=C3)O
Summary of the method: as §1

[9] = compound: CC1=CC=C(C=C1)SC2=C3C=C(SC3=CN=C2)C(=O)N
Summary of the method: as §1

[10] = compound: CC1=NC(=CC=C1)C2=C(N=C(N2)C(C)(C)C)C3=CC4=NC=CN=C4C=C3
Summary of the method: as §1

Nexturastat A = compound: CCCCN(Cc1ccc(C(=O)NO)cc1)C(=O)Nc1ccccc1 [Nexturastat A]
Summary of the method: as §1

vemurafenib = compound: CCCS(=O)(=O)Nc1ccc(F)c(C(=O)c2c[nH]c3ncc(-c4ccc(Cl)cc4)cc23)c1F [vemurafenib]
Summary of the method: as §1

[11] = compound: CCCS(=O)(=O)Nc1ccc(F)c(C(=O)c2c[nH]c3ncc(Cl)cc23)c1F
Summary of the method: as §1

[12] = compound: CCCc1cc(C)[nH]c(=O)c1CNC(=O)c1cc(-c2ccnc(N3CCN(C)CC3)c2)cc2c1cnn2C(C)C
Summary of the method: as §1

givinostat = compound: CCN(CC)Cc1ccc2cc(COC(=O)Nc3ccc(C(=O)NO)cc3)ccc2c1 [givinostat]
Summary of the method: as §1

barasertib = compound: CCN(CCCOc1ccc2c(Nc3cc(CC(=O)Nc4cccc(F)c4)[nH]n3)ncnc2c1)CCOP(=O)(O)O [barasertib]
Summary of the method: as §1

Chain of UniProt Q13428 (Q13428 whole entry, looked up): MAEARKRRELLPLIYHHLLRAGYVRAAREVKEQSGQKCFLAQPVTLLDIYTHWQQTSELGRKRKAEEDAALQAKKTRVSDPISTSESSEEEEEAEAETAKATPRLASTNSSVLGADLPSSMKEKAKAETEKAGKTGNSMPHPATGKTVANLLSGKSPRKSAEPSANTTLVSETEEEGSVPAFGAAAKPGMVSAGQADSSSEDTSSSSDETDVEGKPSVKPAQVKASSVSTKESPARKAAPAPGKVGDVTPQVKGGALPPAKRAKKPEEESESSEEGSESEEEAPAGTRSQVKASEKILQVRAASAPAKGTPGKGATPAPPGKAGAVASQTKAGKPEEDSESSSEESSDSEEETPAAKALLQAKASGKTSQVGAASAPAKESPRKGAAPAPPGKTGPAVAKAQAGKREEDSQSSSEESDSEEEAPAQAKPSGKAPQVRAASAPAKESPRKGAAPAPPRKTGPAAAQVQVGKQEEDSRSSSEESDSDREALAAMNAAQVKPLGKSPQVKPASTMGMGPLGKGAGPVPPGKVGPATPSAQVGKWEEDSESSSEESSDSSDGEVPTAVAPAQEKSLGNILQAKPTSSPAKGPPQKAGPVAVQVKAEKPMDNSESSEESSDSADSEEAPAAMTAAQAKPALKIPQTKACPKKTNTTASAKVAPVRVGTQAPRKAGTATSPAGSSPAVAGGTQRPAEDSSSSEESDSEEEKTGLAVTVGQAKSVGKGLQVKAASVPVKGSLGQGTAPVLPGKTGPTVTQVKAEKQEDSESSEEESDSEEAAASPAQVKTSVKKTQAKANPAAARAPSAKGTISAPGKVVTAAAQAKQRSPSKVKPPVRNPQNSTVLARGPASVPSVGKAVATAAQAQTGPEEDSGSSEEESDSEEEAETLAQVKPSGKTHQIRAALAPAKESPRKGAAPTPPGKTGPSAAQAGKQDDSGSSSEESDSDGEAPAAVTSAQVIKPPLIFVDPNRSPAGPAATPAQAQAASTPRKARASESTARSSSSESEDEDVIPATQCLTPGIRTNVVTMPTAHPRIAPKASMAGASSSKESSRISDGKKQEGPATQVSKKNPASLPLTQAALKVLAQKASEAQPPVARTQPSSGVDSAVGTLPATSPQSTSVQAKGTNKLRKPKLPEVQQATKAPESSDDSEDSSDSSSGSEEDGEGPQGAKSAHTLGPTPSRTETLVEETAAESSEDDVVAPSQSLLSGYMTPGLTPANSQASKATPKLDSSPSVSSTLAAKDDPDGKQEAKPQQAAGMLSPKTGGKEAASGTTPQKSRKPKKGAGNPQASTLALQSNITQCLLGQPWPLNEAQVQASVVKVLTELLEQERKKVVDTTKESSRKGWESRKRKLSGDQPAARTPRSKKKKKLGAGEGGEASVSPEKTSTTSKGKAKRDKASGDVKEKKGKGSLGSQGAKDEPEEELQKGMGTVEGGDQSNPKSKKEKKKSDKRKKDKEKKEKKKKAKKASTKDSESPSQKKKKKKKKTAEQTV
Chain of UniProt Q9Y5J6 (Q9Y5J6 whole entry, looked up): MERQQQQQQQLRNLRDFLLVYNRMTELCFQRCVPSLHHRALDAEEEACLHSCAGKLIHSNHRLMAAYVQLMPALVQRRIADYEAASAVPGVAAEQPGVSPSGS
Chain of UniProt Q9NQZ5 (Q9NQZ5 whole entry, looked up): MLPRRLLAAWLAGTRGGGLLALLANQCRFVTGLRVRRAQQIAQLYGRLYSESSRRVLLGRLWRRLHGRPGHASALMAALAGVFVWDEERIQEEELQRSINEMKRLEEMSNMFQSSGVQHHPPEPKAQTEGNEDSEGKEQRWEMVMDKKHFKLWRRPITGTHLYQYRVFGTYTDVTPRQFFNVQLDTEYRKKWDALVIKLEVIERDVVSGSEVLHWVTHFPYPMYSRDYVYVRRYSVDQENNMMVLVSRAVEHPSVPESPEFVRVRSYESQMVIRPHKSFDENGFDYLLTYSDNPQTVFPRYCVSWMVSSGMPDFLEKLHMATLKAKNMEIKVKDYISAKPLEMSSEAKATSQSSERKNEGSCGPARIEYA
Chain of UniProt O76062 (O76062 whole entry, looked up): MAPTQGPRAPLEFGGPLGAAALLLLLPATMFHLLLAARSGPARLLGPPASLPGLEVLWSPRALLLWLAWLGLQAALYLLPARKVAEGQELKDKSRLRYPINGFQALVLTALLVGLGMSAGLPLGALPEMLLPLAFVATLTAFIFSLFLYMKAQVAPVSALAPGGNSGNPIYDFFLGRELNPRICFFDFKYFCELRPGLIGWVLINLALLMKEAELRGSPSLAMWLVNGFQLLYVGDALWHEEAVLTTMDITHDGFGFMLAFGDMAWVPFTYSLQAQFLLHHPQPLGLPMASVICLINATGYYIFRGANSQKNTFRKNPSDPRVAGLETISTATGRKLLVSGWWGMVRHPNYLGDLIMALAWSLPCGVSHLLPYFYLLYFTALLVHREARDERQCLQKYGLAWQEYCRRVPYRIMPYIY
Chain of UniProt Q9Y6J9 (Q9Y6J9 whole entry, looked up): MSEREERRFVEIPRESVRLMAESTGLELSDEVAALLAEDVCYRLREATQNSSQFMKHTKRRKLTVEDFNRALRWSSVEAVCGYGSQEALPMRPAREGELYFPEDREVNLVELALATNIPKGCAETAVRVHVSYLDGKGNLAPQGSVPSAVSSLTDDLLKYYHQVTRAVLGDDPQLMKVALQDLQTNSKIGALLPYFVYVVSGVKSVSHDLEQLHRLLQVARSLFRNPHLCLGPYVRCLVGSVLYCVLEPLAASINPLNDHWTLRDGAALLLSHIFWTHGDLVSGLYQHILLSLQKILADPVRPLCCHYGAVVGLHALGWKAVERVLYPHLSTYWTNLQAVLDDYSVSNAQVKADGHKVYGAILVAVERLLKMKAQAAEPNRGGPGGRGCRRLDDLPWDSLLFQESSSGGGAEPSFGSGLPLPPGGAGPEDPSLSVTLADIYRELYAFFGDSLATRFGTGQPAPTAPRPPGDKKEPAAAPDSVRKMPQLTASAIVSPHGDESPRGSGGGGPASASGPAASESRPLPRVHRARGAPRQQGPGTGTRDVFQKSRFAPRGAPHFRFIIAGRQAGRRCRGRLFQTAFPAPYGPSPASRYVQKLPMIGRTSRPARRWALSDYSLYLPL
Chain of UniProt Q56A73 (Q56A73 whole entry, looked up): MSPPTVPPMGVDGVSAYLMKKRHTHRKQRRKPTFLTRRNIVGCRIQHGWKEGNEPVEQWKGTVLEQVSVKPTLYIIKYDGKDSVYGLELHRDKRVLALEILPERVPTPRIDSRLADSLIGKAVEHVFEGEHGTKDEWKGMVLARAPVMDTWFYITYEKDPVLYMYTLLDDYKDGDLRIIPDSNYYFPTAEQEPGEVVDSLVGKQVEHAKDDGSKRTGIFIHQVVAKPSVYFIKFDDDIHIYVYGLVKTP
Chain of UniProt Q969X1 (Q969X1 whole entry, looked up): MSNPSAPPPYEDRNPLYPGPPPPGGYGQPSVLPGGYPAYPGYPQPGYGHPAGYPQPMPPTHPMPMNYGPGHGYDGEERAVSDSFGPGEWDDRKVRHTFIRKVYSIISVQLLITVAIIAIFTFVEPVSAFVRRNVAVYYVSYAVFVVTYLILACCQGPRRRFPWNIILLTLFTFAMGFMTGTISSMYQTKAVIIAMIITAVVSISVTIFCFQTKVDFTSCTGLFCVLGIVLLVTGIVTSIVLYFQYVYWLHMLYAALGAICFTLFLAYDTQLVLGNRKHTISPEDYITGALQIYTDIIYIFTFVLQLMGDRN
Chain of UniProt Q9NXE4 (Q9NXE4 whole entry, looked up): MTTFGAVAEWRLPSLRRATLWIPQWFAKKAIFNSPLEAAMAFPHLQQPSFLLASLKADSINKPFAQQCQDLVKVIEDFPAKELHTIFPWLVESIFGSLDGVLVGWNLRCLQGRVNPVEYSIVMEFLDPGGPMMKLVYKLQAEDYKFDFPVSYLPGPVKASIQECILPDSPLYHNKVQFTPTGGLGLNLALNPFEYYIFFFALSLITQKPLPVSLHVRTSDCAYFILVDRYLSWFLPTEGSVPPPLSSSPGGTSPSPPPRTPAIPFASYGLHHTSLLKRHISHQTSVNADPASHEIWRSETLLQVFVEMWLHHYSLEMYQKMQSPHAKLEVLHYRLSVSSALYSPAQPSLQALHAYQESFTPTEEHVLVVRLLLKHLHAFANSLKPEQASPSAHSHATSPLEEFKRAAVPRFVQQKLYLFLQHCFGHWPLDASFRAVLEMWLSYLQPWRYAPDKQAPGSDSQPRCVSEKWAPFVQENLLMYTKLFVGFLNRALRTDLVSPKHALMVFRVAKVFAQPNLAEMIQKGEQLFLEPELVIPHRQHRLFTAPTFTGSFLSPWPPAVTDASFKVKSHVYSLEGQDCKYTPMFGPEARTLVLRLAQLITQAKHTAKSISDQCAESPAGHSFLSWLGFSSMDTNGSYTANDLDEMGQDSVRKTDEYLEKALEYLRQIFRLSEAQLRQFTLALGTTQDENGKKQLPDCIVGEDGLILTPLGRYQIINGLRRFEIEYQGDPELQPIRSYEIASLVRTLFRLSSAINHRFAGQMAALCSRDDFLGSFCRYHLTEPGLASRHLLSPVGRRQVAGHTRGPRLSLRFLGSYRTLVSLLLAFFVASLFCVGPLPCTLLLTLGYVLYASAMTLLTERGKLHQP
Chain of UniProt Q9H4I9 (Q9H4I9 whole entry, looked up): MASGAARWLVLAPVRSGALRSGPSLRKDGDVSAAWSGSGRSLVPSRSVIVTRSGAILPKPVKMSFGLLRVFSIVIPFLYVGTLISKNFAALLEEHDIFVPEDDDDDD
Chain of UniProt Q96NT5 (Q96NT5 whole entry, looked up): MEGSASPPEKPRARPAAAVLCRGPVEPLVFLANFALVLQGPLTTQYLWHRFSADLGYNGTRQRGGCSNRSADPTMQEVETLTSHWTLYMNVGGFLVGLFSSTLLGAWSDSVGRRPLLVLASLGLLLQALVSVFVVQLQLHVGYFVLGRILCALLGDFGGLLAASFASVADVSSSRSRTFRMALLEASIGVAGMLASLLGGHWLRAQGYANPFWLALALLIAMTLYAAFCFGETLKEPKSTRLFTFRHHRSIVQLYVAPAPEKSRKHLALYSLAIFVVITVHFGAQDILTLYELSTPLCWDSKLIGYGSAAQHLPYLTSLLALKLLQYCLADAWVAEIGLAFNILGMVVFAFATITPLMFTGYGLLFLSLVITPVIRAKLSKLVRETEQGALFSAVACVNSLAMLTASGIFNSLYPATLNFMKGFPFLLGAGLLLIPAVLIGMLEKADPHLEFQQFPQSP

Target	log2 fold change (IRAK-1-4 Inhibitor I)	log2 fold change (ibrutinib)	log2 fold change [1]	log2 fold change (ralimetinib)	log2 fold change [2]	log2 fold change [3]	log2 fold change [4]	log2 fold change (pinometostat)	log2 fold change [5]	log2 fold change [6]	log2 fold change [7]	log2 fold change [8]	log2 fold change [9]	log2 fold change [10]	log2 fold change (Nexturastat A)	log2 fold change (vemurafenib)	log2 fold change [11]	log2 fold change [12]	log2 fold change (givinostat)	log2 fold change (barasertib)
STARD7 (UniProt Q9NQZ5)	-0.012	0.055	-0.026	-0.01	-0.051	-0.057	0.028	-0.009	-0.019	-0.003	0.061	0.015	0.004	-0.01	-0.053	0	-0.033	0.024	-0.029	-0.008
SLK isoform 2 (UniProt Q9H2G2)	-0.008	-0.123	0.04	0.005	-0.216	0.002	0.022	0.022	-0.025	0.073	-0.078	-0.07	0.051	0.02	-0.007	0.03	0.092	0.026	0	0.047
SYK (UniProt P43405)	-0.192	0.056	-0.277	0.241	-0.1	0.128	0.048	0.19		-0.425		0.015	-0.025	-0.386	0.901 (active)	-0.097	-0.058		0.307	-0.094
SNRK (UniProt Q9NRH2)	-0.126							-0.087			-0.029		0.066	0.225			0.07			
TCOF1 isoform 3 (UniProt Q13428)				0.522	-0.095	-0.01	0.176			-0.642	-0.051	0.262			-0.429				0.047	
TMBIM1 (UniProt Q969X1)		0.037	-0.126	0.264	0.16	-0.066	-0.166		-0.107	0.089	0.113	-0.055	0.09		-0.02	-0.132	0.185	-0.134	0.004	-0.057
SMPD4 isoform 2 (UniProt Q9NXE4)	0.016	-0.156	0.196					0		0.115			0.162	-0.023		-0.301	0.099	-0.035		0.034
SSBP4 (UniProt U3KPY3)																-0.095		-0.028		
TC2N (UniProt Q8N9U0)			-0.486	-0.036			0.028		-0.364	0.014		0.077				0.063		-0.098		
TIMM10B (UniProt Q9Y5J6)		-0.008	-0.231	0	-0.07	-0.197	-0.126		0.017	0.089	-0.053	-0.075	0.018		-0.05	0.073	-0.077	-0.057	0.061	0.067
SLC9A6 isoform 3 (UniProt Q92581)		-0.012	0.004			0.051				0.075			-0.152				-0.152		-0.021	0.109
SLC46A1 (UniProt Q96NT5)			-0.008			-0.04				-0.049						0.056			0.011	
TAF6L (UniProt Q9Y6J9)			0.054	-0.092		0.023	0.122		0.118	-0.03	-0.042	0.114	-0.055				-0.059	0.091	0.075	
SPIN4 (UniProt Q56A73)	0.07					-0.079		0.051						-0.601					-0.245	
SMDT1 (UniProt Q9H4I9)	0.039	0.036	-0.026		-0.012			-0.043		0.027	0.137			0.033	-0.015	0.037		-0.127		-0.021
STK17B (UniProt O94768)	-0.12	-0.235				-0.262		0.033						0.031					0.16	0.29
TM7SF2 (UniProt O76062)				-0.106		-0.124	-0.01		-0.134		0.051	0.015	-0.045			0.252	0.123		0.18	
TACC2 (UniProt O95359)		-0.058	0.054	0.108		-0.205	-0.007		0.069	0.058	-0.015	-0.058	0.16			0.032	-0.054	-0.085	-0.284 (active)	0.012
SLC35B1 isoform 2 (UniProt P78383)	-0.067	0.09		-0.184	-0.217	-0.04	0.038	0.065	-0.086	0.011	0.165	-0.109		0.054	0.072	0.267		-0.221	0.069	-0.055
TCOF1 isoform 6 (UniProt Q13428)	0.041	0.12		0.225		0.092	-0.127	-0.121	0	-0.155	0.148	-0.078		-0.105		0.146		0.545	-0.024	0.008
